# Measured values: PubChem BioAssay AID1347416 (National Center for Advancing Translational Sciences (NCATS), 2020)
# About 1,600 (39%) of roughly 4,100 compounds were called active. Roughly 25% stayed inconclusive and do not appear here. The call rests on the fitted dose curve; in most records, active means well fitted inhibition curve with a large enough effect; inconclusive means small, poorly fitted or top-dose-only effect; inactive means no such curve, though single readings can be large or run the other way. The list shows a part of the results.
# Experiment: qHTS Validation assay for Inhibitors of Plasmodium falciparum Dd2 growth in vitro; further: nearly all actives have a fitted effect of over 70% in size
# Conditions: P. falciparum Dd2 in RBCs, SYBR Green growth, 72 h; series mostly up to 28.7 µM
# Procedure, shortened: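 P. falciparum Dd2-infected red blood cells (2.5% hematocrit, 0.3% parasitemia) grown 72 h at 37 °C under 5% O2 with compounds in a titration, 29 uM to 0.5 nM final. Growth read as SYBR Green-1 fluorescence after ~16 h lysis; artesunate 300 nM as positive control.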
# Potency means the concentration at half of the fitted maximal effect.
row,Structure (SMILES),Potency
1,Cc1ccc(CN2CCCN(Cc3ccncc3)C(c3ccccc3)CC(=O)NCC2)s1 (stereo not given),2.66 µM (active)
2,CCCC(O)c1nc2ccccc2n1CCCCOc1ccc(OC)cc1 (stereo not given),15 µM (active)
3,O[C@H]1[C@H](NCc2ccc(-c3ccccc3)cc2)[C@H]2CO[C@H](O2)[C@@H]1Oc1ccccc1,inactive
4,Cc1noc2c(NC3CCN(C)CC3)cc(-c3cccc(C(F)(F)F)c3)nc12,13.7 µM (active)
5,CCOc1cc(C2CC(=O)NC3=C2C(=O)C(C(=O)OC)C(C)C3)cc(Br)c1O (stereo not given),6.68 µM (active)
6,Oc1ccc(Cl)cc1CNCc1cccc2ccccc12,0.842 µM (active)
7,COc1cc(SC)ccc1C(=O)Nc1nc2ccccc2[nH]1,inactive
8,COc1ccc(-c2noc(-c3cccn3CC(=O)Nc3ccccc3)n2)cc1F,2.37 µM (active)
9,Cc1cn2nc(C(=O)NCc3ccccc3F)cc2c(N(C)Cc2ccccc2)n1,inactive
10,CCCc1cc(=O)oc2cc(C)cc(OCC(=O)NC3CC3)c12,4.73 µM (active)
11,Cn1cc(C(=O)NCCN2CCN(c3cccc(Cl)c3)CC2)c2c3ccccc3n(C)c2c1=O,4.73 µM (active)
12,CCc1ccc(-c2nn(CC(=O)NC3CCCCC3)c3c2cnc2ccc(OC)cc23)cc1,9.44 µM (active)
13,CCOc1ccc(NC(=O)c2nnn3cc(C)[nH]c(=O)c23)cc1,10.6 µM (active)
14,CCOC(=O)CCn1nc(-c2ccc(C)cc2)c2ccccc2c1=O,inactive
15,COc1cccc(-c2ccc3c(n2)CNC(=O)CO3)c1,inactive
16,N#Cc1c(N2CCN(c3ccc(F)cc3)CC2)nc(N)c2c(N)nc3c(c12)CC(=O)N3C1CC1,0.668 µM (active)
17,COCCN(CC1CCCO1)c1nc(CCN)nc2ccccc12 (stereo not given),inactive
18,CCOCc1cnc(C)nc1NCC(=O)c1c(C)[nH]c2cc(C)ccc12,4.22 µM (active)
19,O=C(NCc1nc2ccccc2[nH]1)C1=C[C@@H](c2ccccc2)C[C@@H](OCc2ccc(CO)cc2)O1,inactive
20,Oc1cc(Cc2ccccc2)cnc1CN1CCCCC1,0.944 µM (active)

row,Structure (SMILES),Potency
1,CCc1cc(CN(C)C(=O)c2cc(COc3ccccc3F)[nH]n2)on1,inactive
2,CCOc1nc(N=C(N)N)nc2c(C)cccc12,10.6 µM (active)
3,COc1cc(OC)cc(-c2cc3nc4c(c(N5CCN(c6ncccn6)CC5)n3n2)CCCC4)c1,4.22 µM (active)
4,CCOc1ccccc1C1NC(=O)N(CC(=O)Nc2ccc(OC)cc2)C2=C1C(=O)OC2 (stereo not given),inactive
5,O=C1NCCCCCCN(C(=O)C2CCCC2)[C@H]2CCCC[C@@H]12,inactive
6,Cc1nnc(NC(=O)C2c3ccccc3C(=O)N(CC(C)C)C23CCCCC3)s1 (stereo not given),15 µM (active)
7,CN1C[C@@H](NC(=O)COc2ccccc2)C[C@H]1c1nc(-c2ccc3c(c2)OCO3)no1,inactive
8,CN(C)C[C@@H]1CN(Cc2ccccc2)C[C@H]1NC(=O)c1ccncn1,inactive
9,Cc1ccc(C2Cn3nnc(-c4noc(-c5nn(C)c6ccccc56)n4)c3CO2)cc1 (stereo not given),inactive
10,CCS(=O)(=O)c1ccc2oc(Nc3cc(C)cc(C)c3)nc2c1,inactive
11,O=C(C1CCCC1)N1CCN(c2nnc3c(Cl)cccn23)CC1,inactive
12,CCOC(=O)C1=C(C)NC(=O)CC1c1cc(OC)c(OC)cc1Br (stereo not given),5.31 µM (active)
13,Cc1noc(C)c1S(=O)(=O)N1CCc2nc3cc(-c4ccccc4)[nH]n3c(=O)c2C1,inactive
14,CCOC(=O)c1[nH]c(Cc2[nH]c(C(=O)OCC)c(C)c2CCC(=O)OC)c(CCC(=O)OC)c1C,5.31 µM (active)
15,CN1CCC(Nc2ncc3ncnc(Nc4ccc(F)c(Cl)c4)c3n2)CC1,10.6 µM (active)
16,O=C(c1cc2c(s1)CCCC2)N1CCc2c(nc3cc[nH]n3c2=O)C1,inactive
17,Oc1ccc(Br)cc1-c1cc(-c2ccc(Cl)cc2)n[nH]1,2.66 µM (active)
18,CCN(CC)CCNC(=O)c1ccc(NC(=O)c2cn(-c3ccc(F)cc3)nc2-c2cccc(OC)c2)cc1,9.44 µM (active)
19,CCCCN1C(=O)c2[nH]nc(-c3ccccc3O)c2C1c1ccc(OCc2ccccc2)cc1 (stereo not given),5.96 µM (active)
20,Cc1cccc(CSc2nn3c(=O)c(C)nnc3s2)c1,inactive

row,Structure (SMILES),Potency
1,CN(CC1CCOCC1)C(=O)c1cccc(Cl)c1,inactive
2,COc1ccccc1C(=O)N1CCC2(CC1)OC(=O)N(Cc1ccccc1C#N)C2(C)c1ccccc1 (stereo not given),15 µM (active)
3,CCc1ccc(OCC(=O)Nc2ccc(-c3nc4ncccc4o3)cc2)cc1,inactive
4,CN(C)S(=O)(=O)N1CCC(N2C(=O)C(OCC3CC3)C23CCCCC3)CC1 (stereo not given),inactive
5,CCOC(=O)c1c(NC(=O)CSc2nc3ccccc3c(=O)n2-c2ccccc2)sc(C(C)=O)c1C,13.3 µM (active)
6,COc1ccc(C(=O)N2CCC(C3CCN(S(C)(=O)=O)CC3)C2)c(OC)n1 (stereo not given),inactive
7,CN(CCNC(=O)c1cc2c(-c3ccccc3F)nn(C)c2s1)C1CCCCC1,5.96 µM (active)
8,Cc1cc(=O)n2[nH]c(NC(=O)c3cccc(Cl)c3)nc2n1,inactive
9,CN(C(=O)Cn1c(=O)n(Cc2ccc(C(=O)NCc3ccc4c(c3)OCO4)cc2)c(=O)c2ccccc21)c1ccccc1,inactive
10,O=C(Nc1ccc(F)cc1F)N1CCOc2ccc(CN3CCc4ccccc4C3)cc2C1,16.8 µM (active)
11,CN(C)c1ccc(C(=O)NCc2nnc3cc(-c4nc(C5CC5)no4)ccn23)cc1,inactive
12,Cc1csc2nc(COc3ccc(NC(=O)c4ccccc4F)cc3)cc(=O)n12,inactive
13,CCCNC(=O)c1ccc(N2CCC3(CC2)CC(c2cccc(Br)c2)=NO3)c(NC(=O)c2ccco2)c1,2.99 µM (active)
14,Cc1cc(N2CCN(C)CC2)nc2ccc(NC(=O)c3ccc(Br)o3)cc12,6.68 µM (active)
15,COc1cc(C2CC(=O)Nc3cc4c(cc32)OCCO4)cc(Br)c1OC (stereo not given),5.31 µM (active)
16,COCCCNC(=O)CCN(CCC(C)C)C(=O)c1cc(C)oc1C,inactive
17,CCOc1ccccc1C1c2[nH]c3ccccc3c2C[C@H]2C(=O)N(C3CCN(Cc4ccccc4)CC3)CC(=O)N12 (stereo not given in full),2.37 µM (active)
18,COc1ccc(OCCn2cc(C(=O)c3ccco3)c3ccccc32)cc1,2.11 µM (active)
19,Cc1cc(Br)ccc1NC(=O)c1ccc(NS(=O)(=O)c2c(C)noc2C)cc1,inactive
20,COc1ccccc1C(=O)NCCn1ccn2nc(-c3cc(C)ccc3C)cc2c1=O,inactive
